For seven compounds, outcome and AC50 results are on record in PubChem BioAssay (EPA / NIEHS).

Records with an inconclusive call do not appear. Active and inactive are the calls of the source. How the source made its calls, unless noted: active means hit-call score of the fitted dose curve at least 0.9, where 1 is the maximum; inactive means score below 0.9. Starred links: 1 amine or outer side, 2 acyl side, 3 side chain; linkers in the order of their positions; H or OH if unused. Positions of bridges follow the written chain, without caps; N, C: chain ends. Non-standard residues stand in square brackets, D forms with d. Residues, ends and D or L forms follow the SMILES beside them. Adda = CO[C@@H](Cc1ccccc1)[C@@H](C)/C=C(C)/C=C/[C@H](N[*:1])[C@H](C)C(=O)[*:2]; dAsp(3S-Me) = C[C@H](C(=O)[*:3])[C@@H](N[*:1])C(=O)[*:2]; d(γGlu) = O=C(O)[C@@H](CCC(=O)[*:2])N[*:1]; NMeDha = C=C(NC)C(=O)O

A short description of assay [1]: UKN2_HCS_IMR90_neural_migration: University of Konstanz (UKN) Leist Lab Neural Crest Cell Migration Assay in human induced IMR90 Pluripotent Stem Cells (UKN2) (AID 2284204). As to conditions: actives raise or lower the signal. A digest of the protocol:
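High-content imaging of calcein-AM and Hoechst stained cells quantifies migration into a stopper-defined gap after 24 h compound exposure. Neural crest cells from IMR90 iPSC migrated 24 h in EGF/FGF N2-S medium before dosing; DMSO baseline.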

Assay [2] can be described thus: IUF_NPC1b_proliferation_BrdU_72hr: Leibniz Research Institute for Environmental Medicine (IUF) 72-hour Neural Progenitor Cell Bromodeoxyuridine (BrdU) Proliferation Assay (NPC1b) (AID 2284207). Put shortly: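 Human fetal cortex-derived (GW 16-19) neural progenitor spheres, 0.25-0.35 mm, one per well in EGF/FGF proliferation medium, exposed to compound for 72 h at 37C, pH 7.2-7.6. BrdU incorporation over the final 16 h read by luminescence ELISA, relative to DMSO.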

A short description of assay [3]: IUF_NPC1a_proliferation_area_72hr: Leibniz Research Institute for Environmental Medicine (IUF) 72-hour Neural Progenitor Cell Proliferation Area Assay (NPC1a) (AID 2284208). A digest of the protocol:
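Proliferation read as increase in sphere area by phase-contrast imaging over 72 h continuous compound exposure (no renewal) of hNPC spheres grown with EGF/FGF at 37C, 5% CO2. Growth-factor withdrawal served as positive control; DMSO as baseline.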

The nature of assay [4]: IUF_NPC1_viability_72hr: Viability Assessment at 72 hours in the Leibniz Research Institute for Environmental Medicine (IUF) Neural Progenitor Cell Proliferation Assay (NPC1) (AID 2284209). A digest of the protocol:
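Three-day continuous exposure of human neural progenitor spheres under EGF/FGF-driven proliferation; cell viability scored by alamar blue signal versus DMSO.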

Assay [5] in a line: CCTE_Mundy_HCI_Cortical_NOG_NeuriteLength: CCTE's Neurite Outgrowth Assay in rat cortical cells for Neurite Length, Mundy Lab (AID 2284213).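 On AC50: neurites imaged about 48 to 50 h after chemical exposure began.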 A digest of the protocol:
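First, rat primary cortical cells were plated and, 2 h later, given test chemical as a 1/10 dilution. Finally, βIII-tubulin immunostaining enabled automated imaging of neurite length.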

The nature of assay [6]: CCTE_Mundy_HCI_Cortical_Synap_Neur_Matur_NeuriteLength: CCTE's Synaptogenesis and Neurite Maturation Assay in rat cortical cells for Neurite Length, Mundy Lab (AID 2284214). A digest of the protocol:
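DMSO-normalised neurite length, from high-content imaging of anti-MAP2-stained rat cortical cells fixed at DIV 12. Glia were suppressed with AraC (DIV 5) before chemical exposure from DIV 7.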

Assay [7] in a line: CCTE_Mundy_HCI_Cortical_Synap_Neur_Matur_NeuriteSpotCountPerNeuron: CCTE's Synaptogenesis and Neurite Maturation Assay in rat cortical cells for Neurite Spot Count per Neuron Count, Mundy Lab (AID 2284215). A digest of the protocol: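 High-content imaging counts synaptophysin puncta along MAP2-labelled neurites per neuron after chemical exposure of rat cortical cells from DIV 7 to termination at DIV 12 (AraC added DIV 5). Loss of signal relative to DMSO.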

Assay [8] can be described thus: CCTE_Mundy_HCI_Cortical_Synap_Neur_Matur_SynapseCount: CCTE's Synaptogenesis and Neurite Maturation Assay in rat cortical cells for Synapse Count, Mundy Lab (AID 2284218). Put shortly: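 Endpoint: synapses/neuron by HCI (synaptophysin puncta on MAP2-labelled neurites, Hoechst nuclei). Rat primary cortical cells, AraC DIV 5, dosed DIV 7, fixed DIV 12; DMSO negative control.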

The nature of assay [9]: UKN2_HCS_IMR90_cell_viability: Viability Assessment in the University of Konstanz (UKN) Leist Lab Neural Crest Cell Migration Assay in human induced IMR90 Pluripotent Stem Cells (UKN2) (AID 2284233).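 Further: cells exposed to compound for 24 h after a 24 h migration phase.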 Put shortly:
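After calcein-AM/Hoechst staining, viability is quantified by high-content fluorescence imaging, relative to DMSO, in iPSC (IMR90)-derived neural crest cells. Exposure lasts 24 h, starting after a 24 h migration period on PLO/laminin/fibronectin coating.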

A short description of assay [10]: IUF_NPC2c_oligodendrocyte_migration_120hr: Leibniz Research Institute for Environmental Medicine (IUF) 120-hour Neural Progenitor Cell Migration Assay for Oligodendrocyte Migration (NPC2c) (AID 2284297).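 Further: O4-positive oligodendrocyte migration distance divided by radial glia migration distance.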 Put shortly:
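Exposure runs 5 days from differentiation onset at 37C, seven concentrations plus solvent control, DMSO at most 0.1%, applied to primary hNPC spheres on laminin. After fixation, O4 immunostaining gives oligodendrocyte distance from the sphere core, relative to radial glia migration.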

Assay [11] is described as follows: IUF_NPC2a_radial_glia_migration_120hr: Leibniz Research Institute for Environmental Medicine (IUF) 120-hour Neural Progenitor Cell Migration Assay for Radial Glia Migration (NPC2a) (AID 2284298). Put shortly:
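Migration distance in um, sphere core edge to migration-area edge, derived by nuclei-density algorithm from Hoechst images after 120 h compound exposure. Primary hNPC spheres differentiated on poly-D-lysine/laminin in N2 medium, 37C; medium half-replaced day 3.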

The nature of assay [12]: IUF_NPC2a_radial_glia_migration_72hr: Leibniz Research Institute for Environmental Medicine (IUF) 72-hour Neural Progenitor Cell Migration Assay for Radial Glia Migration (NPC2a) (AID 2284299). A digest of the protocol:
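Spheres of human primary neural progenitors migrate on poly-D-lysine/laminin under compound exposure at 37C, 5% CO2. The 72 h radial glia migration distance comes from brightfield images, measured manually.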

Assay [13] is described as follows: IUF_NPC2b_neuronal_migration_120hr: Leibniz Research Institute for Environmental Medicine (IUF) 120-hour Neural Progenitor Cell Migration Assay for Neuron Migration (NPC2b) (AID 2284300). A digest of the protocol:
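TUBB3-positive neurons are imaged after 120 h of differentiation, and their mean distance from the sphere edge is normalised to radial glia migration. Single 0.3 mm fetal hNPC spheres on poly-D-lysine/laminin received 7 compound concentrations, ≤0.1% DMSO, refreshed at day 3.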

Assay [14] can be described thus: IUF_NPC3_neuronal_differentiation_120hr: Leibniz Research Institute for Environmental Medicine (IUF) 120-hour Neuronal Differentiation Assay (NPC3) (AID 2284301). Put shortly:
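Value is percent TUBB3-positive neurons among Hoechst-stained nuclei in the migration area, scored by trained CNN after 120 h differentiation. Primary hNPC spheres on poly-D-lysine/laminin, N2 medium, continuous dosing from day 0, half-refeed day 3; DMSO reference.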

The nature of assay [15]: IUF_NPC4_neurite_length_120hr: Leibniz Research Institute for Environmental Medicine (IUF) 120-hour Neuronal Morphology Assay for Neurite Length (NPC4) (AID 2284302). A digest of the protocol: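 Neurite length, the mean in um across TUBB3-stained neurons, is derived by skeletonization of high-content images after 120 h differentiation. Compound exposure, 7 concentrations plus solvent control, ran from plating of hNPC spheres on poly-D-lysine/laminin, with medium half-replaced on day 3.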

Assay [16] is described as follows: IUF_NPC2-5_cytotoxicity_72hr: Cytotoxicity Assessment at 72 hours in the Leibniz Research Institute for Environmental Medicine (IUF) Neural Progenitor Cell Migration and Differentiation Assay for Cytotoxicity (NPC2-5) (AID 2284306; active means hit-call score of the fitted dose curve at least 0.9, where 1 is the maximum;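 further: LDH release into supernatant measured by resorufin fluorescence marking membrane damage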). A digest of the protocol:
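Membrane-integrity cytotoxicity at 72 h, read as LDH-driven resorufin fluorescence in supernatant. hNPC spheres from fetal cortex differentiate on coated plates in N2 medium, 37C, 5% CO2; seven serial compound concentrations plus solvent control (DMSO ≤0.1%).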

Assay [17] in a line: IUF_NPC2-5_cell_number_120hr: Cell Number Assessment at 120 hours in the Leibniz Research Institute for Environmental Medicine (IUF) Neural Progenitor Cell Migration and Differentiation Assay (NPC2-5) (AID 2284308).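 Further: count of Hoechst-stained nuclei in migration zone around plated human neural progenitor spheres.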 A digest of the protocol:
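Counting of all Hoechst-stained nuclei in the migration area at 120 h, versus DMSO control. Primary hNPC spheres differentiated on poly-D-lysine/laminin in N2 medium at 37C, dosed from day 0 (7 concentrations, DMSO ≤0.1%), half-refed day 3.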

Assay [18] is described as follows: IUF_NPC2-5_viability_120hr: Viability Assessment at 120 hours in the Leibniz Research Institute for Environmental Medicine (IUF) Neural Progenitor Cell Migration and Differentiation Assay (NPC2-5) (AID 2284312). A digest of the protocol:
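Alamar blue resorufin fluorescence read after 5 days of differentiation, with compound present from day 0 and replenished at day 3. Primary hNPC spheres on laminin-coated plates, 37C; seven concentrations plus solvent control, fitted against DMSO.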

Assay [19] can be described thus: CCTE_Harrill_HTTr_Apoptosis_MCF7: CCTE's 6-hour Apoptosis Assessment for the High-Throughput Transcriptomics (HTTr) Platform, in MCF-7 cells cultured in DMEM + 10% fetal bovine serum, Harrill Lab (AID 2284011). A digest of the protocol: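 High-content imaging of CellEvent Caspase 3/7 Green signal follows a six-hour exposure, with eight concentrations per chemical. MCF-7 cells grown in DMEM plus 10% fetal bovine serum; activity fitted in both directions against DMSO.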

Assay [20] in a line: CCTE_Shafer_MEA_dev_AB: CCTE's Alamar Blue Assay for Cytotoxicity in the Neural Network Formation Assay, Shafer Lab (AID 2284083; active means hit-call score of the fitted dose curve at least 0.9, where 1 is the maximum;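 further: twelve days of exposure from plating with re-dosing on DIV 5 and 9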). Put shortly: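 Primary rat cortical neurons on PEI-coated 48-well MEA plates, 1.5 x 10^5 cells/well in laminin drop; compound exposure from day 0 of plating for twelve days, renewed at medium changes on DIV 5 and 9. Viability read as resazurin reduction by fluorescence, relative to DMSO.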
(In general: Resazurin is reduced to fluorescent resorufin, in cell work by metabolically active cells.)

On to `CC1(C)[C@H](C=C(Cl)Cl)[C@H]1C(=O)OCc1c(F)c(F)cc(F)c1F`, for which the outcome in assay [1], in assay [3], in [4], in assay [9], in assay [10] and in assay [11] was inactive. In addition, the result in [12], in assay [13], in [14], in assay [15], in assay [16] and in assay [17] was inactive. Also, in [18], the outcome was inactive. Moreover, the AC50 in [2] was 0.897 µM (active); in assay [5], 78.2 µM (active); in [6], 9.91 µM (active); in assay [7] it was 9.68 µM (active); in assay [8], 9.74 µM (active).

In the case of `COP(=S)(Oc1cc(Cl)c(Br)cc1Cl)c1ccccc1` (stereo not drawn), in [19], the result was inactive.

For `C=C1C(=O)N[C@H](C)C(=O)N[C@H](CC(C)C)C(=O)N[C@@H](C(=O)O)[C@H](C)C(=O)N[C@@H](CCCN=C(N)N)C(=O)N[C@@H](/C=C/C(C)=C/[C@H](C)[C@H](Cc2ccccc2)OC)[C@H](C)C(=O)N[C@@H](C(=O)O)CCC(=O)N1C` (R[Adda][d(γGlu)][NMeDha][dA][dL][dAsp(3S-Me)]-OH; lactam N-7), the result in assay [19] was inactive.

Regarding `C[C@H](N)Cc1ccccc1`, the outcome in assay [5], in assay [6], in assay [7] and in [8] was inactive.

With `CCOP(=S)(OCC)SCS(=O)C(C)(C)C` (stereo not drawn), the call in assay [1], in assay [3], in [4], in assay [5], in [6] and in assay [7] was inactive. In addition, the compound was called inactive in [8], in assay [9], in [10], in assay [11], in assay [12] and in [13]. Further, the result in assay [14], in assay [15], in assay [16], in [17] and in assay [18] was inactive. The AC50 in assay [2] is 2.34 µM (active).

As for `C/C(=C/C=C/[C@@H](C)C(=O)O)[C@H]1CN[C@H](C(=O)O)[C@H]1CC(=O)O`, the result in [20], in assay [1], in [2], in assay [3], in assay [4] and in [9] was inactive. Further, the result in assay [10], in assay [11], in assay [12], in assay [13], in assay [14] and in assay [16] was inactive. The result in [17] and in [18] was inactive. For the same compound, the AC50 in [15] was 0.0406 µM (active).

As to `ClC=C(Cl)CCl`, the result in assay [19] was inactive.

One may read the AC50 as the concentration at which the activity in the assay is half-maximal.
